The campaign covered roughly 2,300 compounds. About 2,100 (91%) were called active.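 Rule for the calls: active = compounds raising the signal whose fitted half-maximal concentration is at or below their top tested dose (cut at about 25 µM in these data); inconclusive = flat fit at 30 to 70% activity, or a poor fit; inactive = the rest.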 The set was probably picked from earlier hits. The list is a sample of the results. Measured potencies and affinities stand elsewhere.

A short description of this experiment: cytokine-free beta-cell viability effect – INS-1E rat cells, ATP luminescence, cherry pick, counter-screen for beta-cell apoptosis protection project, dose response (AID 463229). The following applies: INS-1E rat beta cells, no cytokines, CellTiter-Glo ATP, 48 h; series mostly up to 26 µM. Background: The purpose of a counterscreen is to sort out artefacts and off-target activity.
As to `CC(=O)c1ccccc1OCCOCCOc1ccccc1C(C)=O`, the molecule was classed as inactive. Next, `Cc1cc(C)c2c(C)[nH]nc2n1`: “inactive”; `O=C(c1ccccc1)C(CCC(CN1CCOCC1)C(=O)c1ccccc1)CN1CCOCC1` (configuration not stated): “inactive”.

On to `CC(=O)SC1CC(=O)N(c2c(C)cccc2C)C1=O` (configuration not stated), for which the call was inactive. For the molecule `COc1ccccc1/C=N\Nc1cc(C)nc(-n2nc(C)cc2C)n1`, the molecule was called inactive.

Consider `O=C(Nc1ccc(Nc2ccncc2)cc1)c1ccc(Nc2ccnc3ccc([N+](=O)[O-])cc23)cc1[N+](=O)[O-]`, for which the outcome was inactive. Under `O=c1c(Cl)c2oc3ccccc3nc-2c2ccccc12` stands “inactive”; under `CCN(CC)c1ccc(N=C2C(=O)Nc3ccccc32)cc1`, “inactive”; under `O=C1CSC(c2cccnc2)N1CC1CC1` (configuration not stated), “inactive”.

Turning to `Cc1ccccc1NC(=S)Nc1cccc2cnccc12`, the result was inactive. Next, `COc1ncnc(OC)c1S(=O)(=O)Nc1ccc(C(F)(F)F)cc1`: “inactive”.

Turning to `Cc1ccccc1Cn1ccc(=NCc2ccccc2)cc1`, the result was inactive. In the case of `Cc1ccc(S(=O)(=O)N2CCCCC2c2cccnc2)c(C)c1C` (configuration not stated), the result was inactive. Next, `Cc1ccc(Oc2nc(-c3ccccn3)nc3ccccc23)cc1`: “inactive”; `Nc1ccc(N2CCCCC2)cc1N1CCCCC1`: “inactive”; `CC(=O)Oc1c(Cl)cc(N(C(C)=O)S(=O)(=O)c2ccccc2)c2ccccc12`: “inactive”.

On to `O=C(COC(=O)Cn1cnc2ccccc2c1=O)Nc1ccc2c(c1)OCO2`, for which the call was inactive. Under `CC(C)OCCCNC(=S)N1CCC(C(=O)c2ccc(Cl)cc2)CC1` stands “inactive”; under `CC(C)(C)n1[nH]c2c3c(ccc2c1=O)C(=O)c1ccccc1C3=O`, “inactive”. Under `CCCCC[n+]1ccn(C2=C([O-])c3ccccc3C(=O)/C2=N\S(=O)(=O)c2ccccc2)c1` stands “inactive”; under `CCCCN(C)CCNC(=O)c1cc2c(-c3ccccc3F)nn(C)c2s1`, “inactive”; under `CC(C(c1cccs1)c1c(N)n(C)c(=O)n(C)c1=O)[N+](=O)[O-]` (configuration not stated), “inactive”.
